From PubChem BioAssay
SW480 rereplic: A quantitative high throughput screen for small molecules that induce DNA re-replication in SW480 colon adenocarcinoma cells. SW480 DNA re-replication, Hoechst DNA content imaging, 48 h. Potency, µM (doses to about 46.1 µM), inactives show top-dose re-replication activation, usual class: activators. 1.8% of 340,000 active. AID 624297, 2012; note: potency is the fitted concentration of half-maximal effect; % of control where 0% means no effect; nearly all actives have a fitted effect of over 55% in size
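Quantitative HTS format with DMSO vehicle controls; 48 hr drug incubation at 37 C, then 40 min Hoechst staining and scanning imager measurement at 405 nm excitation.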
BCR signal inh: qHTS Assay to Find Inhibitors of Chronic Active B-Cell Receptor Signaling; Potency, µM (doses to about 46.1 µM), for the others: at the highest dose activity change, negative = inhibition, hits mostly inhibitors; 0.05% of 340,000 active; ABC-DLBCL IkBa-CBG/CBR reporter, luminescence ratio, 4 h; AID 493014, 2011; active = well fitted inhibition curve with a large enough effect in the signal ratio, with a control signal flat, not every such curve was filed as active; inconclusive = small, poorly fitted or top-dose-only effect, or effect the other way, or a change in a side signal; the % refers to the signal ratio;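 note: potency is the fitted concentration of half-maximal effect; plate controls were basal doxycycline-induced cells for no effect and cells given 10 µM MG132 for full effect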
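Doxycycline induced both beetle luciferases in TMD8 lymphoma cells; IKK-driven degradation limits the IkappaBalpha-fused green signal, while red luminescence normalises for cell number and nonspecific effects. Compounds tested up to 46 uM, 4 hrs.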
DT40 TDP1 no CPT: qHTS for Inhibitors of human tyrosyl-DNA phosphodiesterase 1 (TDP1): qHTS in cells in absence of CPT; DT40 Tdp1-/- hTDP1 cells, no CPT, ATP luminescence, 48 h; Potency, µM (doses to about 46.2 µM), for inactives: top-dose activity change, negative = growth inhibition, actives largely listed as inhibitors; AID 686978, 2013; 15% of 420,000 active; note: potency is the fitted concentration of half-maximal effect; % is set by controls: 0 for no effect and ±100 for the full control effect; nearly all actives have a fitted effect of over 55% in size
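Chicken DT40 Tdp1-/- cells complemented with human TDP1, screened without camptothecin (DMSO vehicle only), 400 cells/well. Compounds pin-transferred, cells incubated at 37 °C for at least 48 hr. Growth read as ATP-dependent luminescence (CellTiter-Glo, 30 min at RT).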
TDP1 cell CPT: qHTS for Inhibitors of human tyrosyl-DNA phosphodiesterase 1 (TDP1): qHTS in cells in presence of CPT. 12% of 420,000 active. chicken DT40 Tdp1-/-;hTDP1 cells + 20 nM CPT, ATP luminescence, 48 h. AID 686979, 2013. Potency, µM (highest dose often 46.2 µM), for the others: at the highest dose activity change, negative = growth inhibition, usual class: inhibitors; note: potency is the fitted concentration of half-maximal effect; % is set by controls: 0 for no effect and ±100 for the full control effect; nearly all actives have a fitted effect of over 55% in size
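Chicken DT40 Tdp1-/- cells stably complemented with human TDP1 were seeded at 400 cells/well in medium containing 20 nM camptothecin, exposed to pin-transferred compounds, and grown at 37 °C for at least 48 hr. Viability was read as ATP luminescence.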
IL-1B inflam inh: qHTS for Inhibitors of Inflammasome Signaling: IL-1-beta AlphaLISA Primary Screen; THP-1 LPS/ATP IL-1B secretion, AlphaLISA, 16 h; stronger effect = lower value; activity change, % at 57.5 µM; 4.7% of 360,000 active; AID 743279, 2014; in the data active = activity change below about -50%; inconclusive = mostly about -30% to -49%; note: % is set by controls: 0 for no effect and ±100 for the full control effect
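Secreted IL-1B measured by AlphaLISA bead assay after 16 h compound exposure of THP-1 cells; compounds (final up to 57.5 uM) added 1 h before LPS (250 ng/mL) and ATP (1.25 mM) stimulation; lower signal means less secretion.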
MCF10A rereplic: A quantitative high throughput screen for small molecules that induce DNA re-replication in MCF 10a normal breast cells; MCF 10A DNA re-replication, Hoechst nuclear intensity, 48 h; Potency, µM (highest dose often 46.1 µM), inactives show at the highest dose activity, positive = re-replication, most hits filed as activators; 2.9% of 350,000 active; AID 624296, 2012; note: potency is the fitted concentration of half-maximal effect; % of control where 0% means no effect; nearly all actives have a fitted effect of over 50% in size
An asterisk follows results filed as active; [ ] = dose if it differs, or a comment. A selection: hits, their analogues and other compounds. The true share with any hit is near 19%. Unless noted, calls come from the whole dose curve; as a rule, active = well fitted curve in the direction sought with a large enough effect; inconclusive = small, poorly fitted or top-dose-only effect, or another doubt; inactive = no such curve, though single readings can be large; an effect the other way counts as inactive or inconclusive.

`CN(Cc1cccc2cnccc12)C(=O)c1cc(COc2ccc(F)cc2F)on1` gave SW480 rereplic -6%, BCR signal inh inconclusive, DT40 TDP1 no CPT inconclusive, TDP1 cell CPT inconclusive, IL-1B inflam inh inconclusive and MCF10A rereplic 16%.
`CC1CCCCN1c1cc2c(cc1F)c(=O)c(S(=O)(=O)c1ccccc1)cn2Cc1ccccc1` (configuration not stated) gave DT40 TDP1 no CPT 8.2µM* and TDP1 cell CPT 8.2µM*.
Screening CC(C)(C)c1nn(-c2ccccc2)c2[nH]c(=O)c(CNCc3ccco3)cc12 returned SW480 rereplic 2%[9.22 µM], BCR signal inh 0%, DT40 TDP1 no CPT 23µM*, TDP1 cell CPT 21µM*, IL-1B inflam inh 29 and MCF10A rereplic inconclusive.
Screening O=C(NC1CCN(S(=O)(=O)c2ccccc2C(F)(F)F)CC1)c1ccco1 returned SW480 rereplic 3%, BCR signal inh 1%, DT40 TDP1 no CPT -12%, TDP1 cell CPT -5%, IL-1B inflam inh 2 and MCF10A rereplic -12%.
O=C(Cn1c(=O)c2cccn2c2ccc(F)cc21)NCc1cccc(Cl)c1 was read as DT40 TDP1 no CPT inconclusive and TDP1 cell CPT -27%.
`Clc1ccccc1CN1CCN(/N=C/c2ccncc2)CC1` gave SW480 rereplic 5%, BCR signal inh 0%, DT40 TDP1 no CPT 16µM*, TDP1 cell CPT 13µM*, IL-1B inflam inh -27 and MCF10A rereplic inconclusive.
`CCN1C(=NCCc2ccc(Br)cc2)N[C@@H](c2ccccc2)[C@H](C(=O)OC)[C@H]1C` gave SW480 rereplic 13%, BCR signal inh inconclusive, DT40 TDP1 no CPT 18µM*, TDP1 cell CPT 23µM*, IL-1B inflam inh 0 and MCF10A rereplic -41%.
`COc1cccc(CN2CCNC(=O)C2CC(=O)NCCCN2CCCC2=O)c1` (configuration not stated) gave SW480 rereplic -5%, BCR signal inh -10%, DT40 TDP1 no CPT 14%, TDP1 cell CPT 15%, IL-1B inflam inh 24 and MCF10A rereplic 0%.
CC1(Oc2cccc(Cl)c2)CCN(Cc2ccc(OC(F)(F)F)cc2)C1 (configuration not stated) was read as DT40 TDP1 no CPT -29%, TDP1 cell CPT -19% and IL-1B inflam inh 22.
Screening CCN(Cc1ccccc1)C(=O)c1cccc(S(=O)(=O)N2CCN(Cc3ccccc3)CC2)c1 returned SW480 rereplic 11%, BCR signal inh 15%, DT40 TDP1 no CPT 26µM*, TDP1 cell CPT 16µM*, IL-1B inflam inh -9 and MCF10A rereplic 6%.
For COc1ccccc1/C=N/Nc1nncc2ccccc12 the results were SW480 rereplic -7%, BCR signal inh inconclusive, DT40 TDP1 no CPT inconclusive, TDP1 cell CPT -5%, IL-1B inflam inh -3 and MCF10A rereplic -2%.
For COc1ccc(-c2c(=O)n(OCc3nc4ccccc4[nH]3)c3ccccc3[n+]2[O-])cc1 the results were SW480 rereplic 13%, BCR signal inh inconclusive, DT40 TDP1 no CPT inconclusive, TDP1 cell CPT 0%, IL-1B inflam inh -19 and MCF10A rereplic 9%.
`CC(=O)c1ccc(NC(=O)C2=CC(c3cccs3)=NS(=O)(=O)N2C)cc1` gave SW480 rereplic -29%, BCR signal inh 0%, DT40 TDP1 no CPT 16µM*, TDP1 cell CPT inconclusive, IL-1B inflam inh -11 and MCF10A rereplic 2%.
Screening CCc1ccc(C(O)c2ncc(-c3ccccc3Cl)[nH]2)cc1 (configuration not stated) returned DT40 TDP1 no CPT -25%, TDP1 cell CPT -17% and IL-1B inflam inh -11.
For CC(=C/C(=O)O)/C=C/c1ccco1 the results were SW480 rereplic inconclusive, BCR signal inh inconclusive, DT40 TDP1 no CPT 7.3µM*, TDP1 cell CPT 6.5µM*, IL-1B inflam inh -19 and MCF10A rereplic inconclusive.
CCCn1nc(NS(=O)(=O)c2cccc3nonc23)c2cc3cc(C)ccc3nc21 was read as SW480 rereplic -5%, BCR signal inh 4%, DT40 TDP1 no CPT -7%, TDP1 cell CPT -10%, IL-1B inflam inh -87* and MCF10A rereplic 1%.
For COc1cccc(C2=C(C(C)=O)Sc3nnc(C4CCCCC4)n3N2C(C)=O)c1 the results were BCR signal inh 16%, DT40 TDP1 no CPT 12µM* and TDP1 cell CPT 7.3µM*.
`COc1ccc(N2CC(C(=O)N[C@@H](CC(C)C)C(=O)NC3CCCC3)CC2=O)cc1` (some centres not stated) gave SW480 rereplic -11%, BCR signal inh 4%, DT40 TDP1 no CPT -30%, TDP1 cell CPT 0%, IL-1B inflam inh 9 and MCF10A rereplic -3%.
For CCN(C(=O)CSc1ncnc2sc(C)c(C)c12)C1CCS(=O)(=O)C1 (configuration not stated) the results were SW480 rereplic -2%, BCR signal inh inconclusive, DT40 TDP1 no CPT inconclusive, TDP1 cell CPT 0%, IL-1B inflam inh inconclusive and MCF10A rereplic -1%.
Screening COc1ccc(Nc2ncc(C(=O)N3CCN(c4cccc(Cl)c4)CC3)c3ccccc23)cc1 returned DT40 TDP1 no CPT 4.6µM* and TDP1 cell CPT 15µM*.
C[C@H]1CN=C(Nc2ccccc2)N1CC1CCC1 was read as SW480 rereplic -5%, BCR signal inh -4%, DT40 TDP1 no CPT 1%, TDP1 cell CPT -1%, IL-1B inflam inh 7 and MCF10A rereplic 0%.
For Cc1cc(C(=O)N/N=C/c2ccc([N+](=O)[O-])cc2)c2ccccc2n1 the results were SW480 rereplic 13µM*, BCR signal inh inconclusive, DT40 TDP1 no CPT 3.3µM*, TDP1 cell CPT 2.9µM*, IL-1B inflam inh 13 and MCF10A rereplic inconclusive.
`CCCCCCCCNS(=O)(=O)CCNCc1ccc(OC)cc1` gave SW480 rereplic 8%, DT40 TDP1 no CPT inconclusive, TDP1 cell CPT inconclusive, IL-1B inflam inh -61* and MCF10A rereplic inconclusive.
